Source: ChEMBL document CHEMBL4513216, “Probing the Open Global Health Chemical Diversity Library for Multistage-Active Starting Points for Next-Generation Antimalarials” (ACS Infect Dis, 2020)
Hit rate of the full screen: of about 65,000 compounds, about 2,100 (3.2%) showed an effect of 50% or more. The median lay at about -52%. The full list was thinned out, with strong results kept by preference.

Tested on: Plasmodium falciparum
Assay: Screen against P. falciparum Asexual Blood Stage (ABS), at 5uM
Type: functional, Dd2
Conditions: tested at 5 uM

Compound	INHIBITION [%]
CN(C)CCN1CCC(CNCc2c[nH]nc2C(C)(C)C)CC1	-15.5
COc1cccc(Cl)c1-c1cc(CN)ccc1F	65.3
COCCOCC1(CNCc2cccc(OC)c2)C[C@@H](O)[C@@H](O)C1 (some centres undefined)	-11.2
Cc1ccc(CN2CCn3cc(CN4CCN(C)CC4)nc3C2)cc1	-112
CNS(=O)(=O)c1cccc(C(C)NCc2ccccc2)c1 (centres undefined)	59.4
CCOc1ccc(OCCN2CCC(N3CCNC3=O)CC2)cc1	-43.4
Cc1ccccc1C(=O)N1C[C@@H]2CCN(c3cccnc3)C[C@@H]2C1	-45.5
CC(=O)N1[C@H](Cn2cncn2)C[C@@H]2CN(Cc3ccncc3)CC[C@@H]21	-149
CC(C)CCN1CCc2nc(N3CCOCC3)nc(NC(C)C)c2C1	8.26
Cc1ccc(CN2C[C@@H](C(=O)Nc3cccnc3)C[C@H]3OCC[C@H]32)o1	-35.4
Cc1ccc2c(c1)C1(CCNCC1)CN2C(=O)C(C)C	32.6
Cc1cc2n(n1)CC(CNCc1ccc(OCC3CC3)nc1)CN2 (centres undefined)	-101
c1coc(-c2nnc(CN3CCCC(CN4CCCCCC4)C3)o2)c1 (centres undefined)	-67.1
Clc1cc(NCc2ncc[nH]2)nc2[nH]ccc12	-48.4
Cc1ccccc1OCn1ccc(C(=O)NCCN2CCOCC2)n1	-44.8
O=C1CNc2ncnc(N3CCN(c4ccccc4F)CC3)c2N1	-21.3
CC(c1ccc(Cl)cc1)N1CCN(CCS(C)(=O)=O)CC1 (centres undefined)	-38.8
Cc1ccc(CN2CCc3onc(C(=O)NCCN(C)C)c3C2)o1	-43.9
CC(O)CN1CCc2[nH]nc(C(c3ccccc3)c3ccccc3)c2C1 (centres undefined)	42.3
CN(C)c1nc(NCCc2ccccn2)ncc1F	-447
Cc1cc(N2CCCC(N(C)C)C2)n2nccc2n1 (centres undefined)	-65.1
Cc1ccc(O)c(CNCC(C)c2nc3ccccc3o2)n1 (centres undefined)	63.2

Compound	INHIBITION [%]
CC(C)c1cc(C(=O)NCCN2CCOCC2)nc(N2CCCC2)n1	-70.3
CC(=O)N1CCO[C@@H]2CN(Cc3ccccc3F)C[C@@H]2C1	-77.7
CCOCCCNC(=O)c1ccccc1S(C)(=O)=O	-120
O=C(O)c1ccccc1-n1cnc(CN2CCc3ccccc32)c1	-68.5
Cn1cnc2c1C(COCc1cccnc1)N(Cc1ccccc1)CC2 (centres undefined)	23.7
c1ccc(CC2(CNCc3ncc[nH]3)CCC2)cc1	45.2
CSc1ncccc1C(=O)N1CCCC1c1ccc(C(=O)N(C)C)s1 (centres undefined)	-53.6
CC(C)c1nccc(CN2CCCC(O)(CN3CCCC3)C2)n1 (centres undefined)	-69.7
N#CC1(C(=O)N2C[C@@H]3CC[C@H]2CN(Cc2cscn2)C3)CCOCC1	-81.2
CCc1cnc(N2C[C@@H]3C[C@H](C(=O)NCC(C)C)[C@H](C2)O3)nc1	-47.5
Cc1ccccc1OCC1CCCN(C(=O)CN(C)C2CCNCC2)C1 (centres undefined)	57.5
Nc1ncccc1C(=O)NCc1cccc(Br)c1	-72
COc1c(CNC2CCc3cc(Cl)ccc32)c(C)nn1C (centres undefined)	21.4
CC(Cn1cncc1-c1cnn(C2CCCCC2)c1)N1CCCCC1 (centres undefined)	13.6
Cc1ccnc(N2CCC(NCCOc3ccccc3)CC2)n1	13.8
CCN(CC)CC1CN(Cc2cccc(C#N)c2)Cc2nccn2C1 (centres undefined)	-6.06
CCC[C@@H]1CN(C(=O)c2conc2-c2ccccc2)C[C@H]1N(C)C	52.8
O=C(O)c1cc2c(nc1-c1ccoc1)CCN(CC1CCOC1)CC2 (centres undefined)	-108
Cc1nc(C)n(CC2CCCN2Cc2cc(-c3cccs3)on2)n1 (centres undefined)	65.2
CC1c2ccsc2CCN1Cc1cc2c(cc1O)OCO2 (centres undefined)	27.2
Cc1nc2ccn(C(C)C)c(=O)c2cc1C(=O)O	-39.7
CCc1noc(CN(CC)Cc2cc3ccc(F)cc3[nH]c2=O)n1	-9.14

Compound	INHIBITION [%]
CCC(CNC(=O)c1cncc(Br)c1)N1CCc2ccccc2C1 (centres undefined)	66.9
CCc1nccn1-c1nccnc1C1CCN(C(=O)COC)CC1	-25.8
CN1CCCN(C(=O)NCc2ccccc2Cn2cncn2)CC1	-93.1
COc1ccc(C(=O)C2CCCN(c3cc(C#N)ccn3)C2)cc1F (centres undefined)	-126
COC(=O)c1ccc(NC(C)c2ccc3c(c2)NC(=O)CO3)nn1 (centres undefined)	-143
COc1cc2c(cc1CN1C[C@@H](CN3CCOCC3)[C@@H](CO)C1)CCC2	21.7
CCNC(c1cccnc1)c1ccc(F)c(C)c1 (centres undefined)	25.4
CN1CCN(S(=O)(=O)c2cccnc2)c2cnccc21	-111
Cn1ccc(CN2CCCC23CCN(Cc2ccccc2F)CC3)n1	0.737
CC(C)Oc1ccccc1-c1cc(CN)ccc1F	60.3
CC(C)N1CCC2(CC1)CC(CC(N)=O)c1ccc(F)cc12 (centres undefined)	-12.3
COc1ccc(CN2CCc3sccc3C2C)cc1CN1CCOCC1 (centres undefined)	56.1
O=C(O)C1CCCN1c1nc(-c2ccc(Cl)c(Cl)c2)cc(C(F)(F)F)n1 (centres undefined)	-8.45
CN(C)CCNC(=O)c1cc(-c2cnc(N3CCCC3)nc2)cn1C	-123
CN(C)C(C(=O)N1CC(Oc2ccccc2F)C1)c1ccc(F)cc1 (centres undefined)	64
COc1cc(CN2CCCC2)ccc1Oc1ccc2c(c1)CC(CN)O2 (centres undefined)	59.8
Cc1cc(S(=O)(=O)N2CC[C@@H](O)C2)c(Cl)cc1F	-123
O[C@@H]1CN(c2noc(C3CC3)n2)CC[C@H]1c1ccc2ccccc2c1	-24.7
Cc1cc(CN(C)Cc2ncc(-c3ccccc3)o2)no1	-107
Cc1cc(C)c(CNC(=O)NCCC2CCCO2)c(=O)[nH]1 (centres undefined)	20.5
COC(=O)NCC(=O)NC(c1ccc(Cl)cc1)C(F)(F)F (centres undefined)	38
COc1ccc(Cn2nnnc2SCC2CCCN(C)C2)cc1 (centres undefined)	59.9

Compound	INHIBITION [%]
Cc1nc(NCc2ccccn2)c2c(n1)c(C)nn2C	-26.7
O=C(NC1CC1)N1CCOCC2(C1)CN(c1ccccc1)C(=O)CO2 (centres undefined)	-77.9
CCC[C@@H]1CN(S(=O)(=O)c2ccc(C)c(F)c2)C[C@H]1N(C)C	39.9
CSc1nccc(N2CCC(NCc3ccc4c(c3)OCO4)CC2)n1	51.4
Cc1nc[nH]c1CN1CCCN(c2nc3ccccc3s2)CC1	54.8
CN(CCN1CCOC1=O)CC(=O)Nc1ccc(Cl)c(C(F)(F)F)c1	-56.7
Cc1cc(C(=O)N2CCCC(n3cncn3)C2)nn1C (centres undefined)	-8.41
Clc1cc(CN2CCCC(Cn3cncn3)C2)c2ncccc2c1 (centres undefined)	39.2
CCN1CCN(c2ccccc2NC(=O)N(C)C2CCSC2)CC1 (centres undefined)	37.6
Cn1ccnc1CN(Cc1ccccn1)Cc1ccccc1Cl	79.4
COc1ccccc1CN1CC(OC)CN(C(=O)OCC(C)C)CC1=O (centres undefined)	-40.4
O=C(Cc1ccncc1)N1CCC2(CC1)CC(c1ccccc1)CO2 (centres undefined)	-26.8
Cc1[nH]ncc1C(=O)N1CCCN(Cc2nccn2C(C)C)CC1	11.1
CCOCc1nc2c(c(N(C)Cc3snnc3C)n1)CCNCC2	-48
N#Cc1cn(C2CC2)c(=O)n(CC(O)c2ccc(F)cc2)c1=O (centres undefined)	44.7
CN(Cc1cccnc1)[C@@H]1CN(Cc2ccccn2)[C@@H]2CCCO[C@H]12	50.8
COc1ccc(CN2C[C@@H]3CN(Cc4ccncc4)C[C@@H]3C2=O)cc1	-48
c1ccc(Oc2ccc(OC34CCCN(CC3)C4)cc2)cc1 (centres undefined)	40.7
NC(=O)C1CCN(c2nccc(-c3c[nH]nc3C3CCCCC3)n2)CC1	16.3
CC(c1nc(C2CC2)no1)N1CCc2c(ncn2C)C1 (centres undefined)	-90.5
CC(NCC1(N(C)C)CCOCC1)c1ccc(S(C)(=O)=O)cc1 (centres undefined)	-56.25
COc1c(CNC2CCCc3ccccc32)c(C)nn1C (centres undefined)	3.18

Compound	INHIBITION [%]
CCCc1nc(C(C)(C)NC(=O)C2CC(=O)N(CC)C2)no1 (centres undefined)	-33.1
O=C(NC[C@H]1OC[C@@H](N(CC2CC2)CC2CC2)[C@@H]1O)Nc1ccccc1	64.8
Cn1ccnc1C(=O)N[C@@H]1CN(CC2CCOCC2)[C@@H]2CCCO[C@@H]21	-60
Cc1nnc(NCc2ccccc2F)c(C#N)c1C	64.4
Fc1cccc(-c2nnn3c2COC(CNCc2ccsc2)C3)c1 (centres undefined)	-82.8
CN1CCN(c2ccccc2NC(=O)c2ccco2)CC1	32.7
CN(C)C(=O)CN1CCC(c2cncc(-c3cccc(Cl)c3)n2)CC1	-53.1
Cc1ccc(S(=O)(=O)N2CCC(S(=O)(=O)c3nncn3C)CC2)cc1C	-31.9
COCCN1CCC2(CC1)CC(NC(=O)CN(C)C)c1ccccc1O2 (centres undefined)	67.7
Cc1cccc(CO[C@@H]2CO[C@@]3(CCN(S(=O)(=O)N(C)C)C3)C2)n1	-44.7
Cc1ccc(-c2noc(CN3CCOC(Cn4cccn4)C3)n2)cc1 (centres undefined)	-105
Cc1nc(Nc2nccs2)cc(C2CN(C(C)C)C2)n1	59.7
CN1CCCn2c(nc(CNS(=O)(=O)C3CC3)cc2=O)C1	-41.3
Cc1cnn(CC(C)NCc2c(C)nn(Cc3ccccc3)c2C)c1 (centres undefined)	50.7
CC(C)(C)n1nnnc1CN(Cc1ccccc1)Cc1ccc(Cl)cc1	67.5
COc1ccc(C[C@H]2CNCC[C@H]2OC)cc1	58
Cc1cccc(-c2ccc(C(=O)N3CCSCC3)c(=O)[nH]2)c1	-14.2
CC1=N[C@@]2(CC[C@@H]3CN(Cc4ccc(C)cc4)C[C@@H]32)C(=O)N1CC1CC1	30.2
CCOc1cc(Cl)c(CN2CCC3(CCCNC3=O)C2)cc1OC (centres undefined)	-15.1
Cc1ccsc1CN(CCN(C)C)C(=O)c1ccc(C#N)nc1	46.5
O=S(=O)(NCc1ccccc1)N(Cc1ccccn1)CC1CCCO1 (centres undefined)	-181
